From PubChem BioAssay (NCI)
About 83,000 compounds went through this panel and 20% of them were active in at least one assay; those are over-represented in the sample as a whole.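 96-well plates, one dose, 48 hours. Percent growth reported; active if below 10.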 Unmarked numbers belong to inactive results. Active and inactive are the calls of the source.

Test system: CCRF-CEM leukemia
Experiment: NCI-60 one-dose screen, 48 h (100 = growth as untreated, 0 = no growth, -100 = all killed)
Conditions: 10 µM

Question: With `CC(=O)OC1/C=C\CC/C=C\C1` (configuration not stated) as the compound, how does the growth read?
Answer: 103%

Question: Which growth does the source give for `CCCCCCCCC1OC1CCCCCCCC(=O)O` (configuration not stated) here?
Answer: 93%

Question: With `O=c1[nH]c(=S)[nH]c(O)c1/C=C1\C=Nc2ccccc21` as the compound, how does the growth read?
Answer: 4.02% (active)

Question: How did the growth turn out when `CCOC1=C(Cl)C(=O)C(OCC)=C(Cl)C1=O` was run?
Answer: 9.18% (active)

Question: For `Cc1ccc(C(=O)NN)cc1`, which growth is on record?
Answer: 99.5%

Question: With `O=C1C(=O)c2ccccc2C(O)=C1CCCc1ccc(Oc2ccccc2)cc1` as the compound, how does the growth read?
Answer: 32.1%

Question: How did the growth turn out when `CCN(CC)CCCC(C)Nc1c(C)cnc2cc(Cl)c(C)cc12` (configuration not stated) was run?
Answer: 62.2%

Question: With `Oc1ccc([S+](c2ccc(O)cc2)c2ccc(O)cc2)cc1` as the compound, how does the growth read?
Answer: 100%

Question: How did the growth turn out when `Cn1c2c(cc(S(=O)(=O)c3ccccc3)c1=O)CCc1c-2cnn1-c1ccc(Cl)cc1` was run?
Answer: 98.2%

Question: For `CCCCCN1CCN(C(CC(=O)c2ccccc2)C(=O)c2ccccc2)CC1` (configuration not stated), which growth is on record?
Answer: -14.7% (active)

Question: How did the growth turn out when `S=C(N/N=C/c1cc(Cl)cc(Cl)c1)NC12CC3CC(CC(C3)C1)C2` was run?
Answer: 50.8%

Question: How did the growth turn out when `CC(=O)c1ccc2c(c1)c1ccccc1n2C` was run?
Answer: 70.6%

Question: `CC1(C)NC(=S)NC1=O` was tested. Which growth did it give?
Answer: 88.2%

Question: `O=C(NC1CCN(Cc2ccccc2)CC1)c1cc(-c2cccnc2)nc2ccc(Cl)cc12` was tested. Which growth did it give?
Answer: 64%

Question: Which growth does the source give for `O=C(O)CS(=O)c1ccc(Cl)cc1` (configuration not stated) here?
Answer: 98.5%

Question: How did the growth turn out when `Cc1ccc(S(=O)(=O)NC(CCC(=O)Nc2ccccc2)C(=O)Nc2ccccc2)cc1` (configuration not stated) was run?
Answer: 5.4% (active)

Question: `COc1ccc(/C=C2\CCCC3=C2N=C2SC=NN2C3c2ccc(OC)c(OC)c2)cc1OC` (configuration not stated) was tested. Which growth did it give?
Answer: 7.48% (active)
